The supplement of paper PMC10127200
Structures can show the parent of a compound that is named as a salt.

How the values were obtained:
Test in all cases: Euclidean distance of Cell Painting phenotypic profile (signed KS, 77 features) to DMSO centroid (dimensionless distance); 5 or 10 uM (library dependent); higher = stronger phenotypic change vs DMSO (phenoactivity)
Conditions in all cases: 48 h
786-O = tested on: 786-O
How it was run: (§1)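 Phenoactivity is computed as Euclidean distance to the median vehicle profile. The profiles, drawn from 77 Harmony features scored as signed Kolmogorov-Smirnov statistics versus same-plate vehicle wells, were corrected for plate position, correlation-weighted and replicate-averaged at the top dose. Stained cells were imaged confocally at 20X (9 fields/well) after 48 h with library compounds at 10 or 5 uM, 0.1% DMSO final, in five cancer lines and a healthy fibroblast line.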

A549 = tested on: A549
How it was run: as §1

DU145 = tested on: DU145
How it was run: as §1

FB = tested on: FB
How it was run: as §1

HEPG2 = tested on: HEPG2
How it was run: as §1

OVCAR4 = tested on: OVCAR4
How it was run: as §1

Structure (SMILES) | Euclidean distance (786-O) | Euclidean distance (A549) | Euclidean distance (DU145) | Euclidean distance (FB) | Euclidean distance (HEPG2) | Euclidean distance (OVCAR4)
CN[C@H]1C(=O)N[C@@H]2Cc3ccc(cc3)Oc3cc4cc(c3O[C@@H]3O[C@H](C(=O)O)[C@@H](O)[C@H](O)[C@H]3NC(=O)CCCCCCCCC(C)C)Oc3ccc(cc3Cl)[C@@H](O)[C@@H]3NC(=O)[C@H](NC(=O)[C@@H]4NC(=O)[C@@H](NC2=O)c2cc(cc(O)c2Cl)Oc2cc1ccc2O)c1ccc(O)c(c1)-c1c(O[C@H]2O[C@H](CO)[C@@H](O)[C@H](O)[C@@H]2O)cc(O)cc1[C@@H](C(=O)NCCCN(C)C)NC3=O [Dalbavancin] | 0.58 | 0.819 | 1.15 | 0.48 | 0.566 | 0.603
COc1cc(C(C)=O)ccc1O [Apocynin] | 0.601 | 1.23 | 0.921 | 0.872 | 1.6 | 0.864
O=C(N[C@H](CO)[C@H](O)c1ccc([N+](=O)[O-])cc1)C(Cl)Cl [Chloramphenicol] | 1.22 | 1 | 1.35 | 0.994 | 0.584 | 1.3
CN(C(=O)CN(CCO)CC(=O)N(C)C(C)(C)Cc1ccccc1)C(C)(C)Cc1ccccc1 [Oxethazaine] | 1.36 | 2.36 | 1.13 | 2.17 | 1.36 | 1.96
C[C@@H](O[C@H]1OCCN(Cc2n[nH]c(=O)[nH]2)[C@H]1c1ccc(F)cc1)c1cc(C(F)(F)F)cc(C(F)(F)F)c1 [Aprepitant] | 1.15 | 1.83 | 0.905 | 1.05 | 1.43 | 1.3
CC[C@H](c1ccc(O)cc1)[C@@H](CC)c1ccc(O)cc1 [Hexestrol] | 1.62 | 1.07 | 0.97 | 0.95 | 0.662 | 1.06
COc1cccc(-c2c(C)n(Cc3c(F)cccc3C(F)(F)F)c(=O)n(C[C@H](NCCCC(=O)O)c3ccccc3)c2=O)c1F [Elagolix Sodium] | 0.686 | 1.22 | 1.02 | 0.826 | 0.728 | 1.23
CCn1cc(C(=O)O)c(=O)c2ccc(C)nc21 [Nalidixic acid] | 1.33 | 0.755 | 1.12 | 1.07 | 0.602 | 1.5
C[C@]12C[C@H](O)[C@H]3[C@@H](CCC4=CC(=O)CC[C@@]43C)[C@@H]1CC[C@@H]2C(=O)CO [Corticosterone] | 1 | 1.47 | 1.47 | 1.15 | 0.619 | 1.04
CC/C=C\C/C=C\C/C=C\C/C=C\C/C=C\C/C=C\CCC(=O)O [Docosahexaenoic Acid] | 1.08 | 0.581 | 0.837 | 1.06 | 0.766 | 1.1
Cn1nnc(-c2ccc(-c3ccc(N4C[C@H](COP(=O)(O)O)OC4=O)cc3F)cn2)n1 [Tedizolid Phosphate] | 0.75 | 0.64 | 0.82 | 0.929 | 0.638 | 0.87
Cc1ccnc2c1NC(=O)c1cccnc1N2C1CC1 [Nevirapine] | 1.2 | 0.789 | 0.803 | 0.827 | 1.93 | 0.872
CCC(=O)NC[C@@H]1C[C@H]1c1cccc2c1CCO2 [Tasimelteon] | 1.21 | 1.04 | 0.924 | 1.26 | 0.397 | 1.28
CO/N=C(\C(=O)N[C@@H]1C(=O)N2C(C(=O)[O-])=C(C[n+]3cccc4c3CCC4)CS[C@H]12)c1csc(N)n1 [Cefpirome sulfate] | 0.835 | 0.636 | 0.405 | 0.989 | 0.508 | 0.689
CNC1CCCN(c2c(F)cc3c(=O)c(C(=O)O)cn(C4CC4)c3c2OC)C1 (stereo not drawn) [Balofloxacin Dihydrate] | 0.976 | 0.602 | 0.831 | 1.09 | 1.13 | 1.02
COC(=O)c1ccc2c(c1)NC(=O)/C2=C(\Nc1ccc(N(C)C(=O)CN2CCN(C)CC2)cc1)c1ccccc1 [Nintedanib (BIBF 1120)] | 3.7 | 4.29 | 2.53 | 4.05 | 2.66 | 3.01
CNCc1ccc(-c2[nH]c3cc(F)cc4c3c2CCNC4=O)cc1 | 1.61 | 1.12 | 0.651 | 1.66 | 1.33 | 1.23
CC(C)OC(=O)CCC/C=C\C[C@@H]1[C@@H](/C=C/C(F)(F)COc2ccccc2)[C@H](O)C[C@@H]1O [Tafluprost] | 1.72 | 1.49 | 0.876 | 1.25 | 0.711 | 0.833
CC(=O)O[C@@H]1CC[C@@]2(C)[C@@H](CC[C@]3(C)[C@@H]2C(=O)C=C2[C@@H]4[C@@H](C)[C@H](C)CC[C@]4(C)CC[C@]23C)[C@@]1(C)C(=O)O | 0.752 | 0.999 | 1.02 | 0.939 | 0.732 | 0.773

Structure (SMILES) | Euclidean distance (786-O) | Euclidean distance (A549) | Euclidean distance (DU145) | Euclidean distance (FB) | Euclidean distance (HEPG2) | Euclidean distance (OVCAR4)
CCOC(=O)[C@H](CCc1ccccc1)N[C@@H](C)C(=O)N1[C@H](C(=O)O)C[C@@H]2CCC[C@@H]21 [Ramipril] | 1.25 | 0.735 | 0.891 | 1.1 | 1.89 | 1.21
CC(C)NC[C@H](O)COc1ccc(CCOCC2CC2)cc1 [Levobetaxolol HCl] | 1.03 | 0.954 | 0.622 | 0.99 | 0.412 | 0.877
C/C=C(/C(=C/C)c1ccc(O)cc1)c1ccc(O)cc1 [Dienestrol] | 0.782 | 0.603 | 0.8 | 0.859 | 0.715 | 0.784
C[C@@H](CN1CC(=O)NC(=O)C1)N1CC(=O)NC(=O)C1 [Dexrazoxane HCl (ICRF-187. ADR-529)] | 1.38 | 1.71 | 1.21 | 1.96 | 1.47 | 1.89
COc1cc2ncnc(Nc3ccc(F)c(Cl)c3)c2cc1NC(=O)/C=C/CN1CCCCC1 | 3.46 | 4.69 | 2.82 | 2.17 | 1.47 | 2.05
CN[C@H]1CN(c2ccc3c(=O)c(C(=O)O)cn(-c4nccs4)c3n2)C[C@@H]1OC [Voreloxin (SNS-595) hydrochloride] | 3.32 | 3.76 | 2.41 | 3.35 | 2.43 | 3.8
CC(=O)Nc1nc(C)c(-c2ccc(Cl)c(S(=O)(=O)NCCO)c2)s1 | 0.94 | 1.48 | 1.62 | 2.98 | 0.945 | 1.12
O=C(O[C@@H]1Cc2c(O)cc(O)cc2O[C@@H]1c1ccc(O)c(O)c1)c1cc(O)c(O)c(O)c1 [(-)-Epicatechin gallate] | 1.61 | 0.725 | 1.16 | 1.3 | 0.724 | 0.782
CCOC(=O)n1ccn(C)c1=S [Carbimazole] | 1.03 | 1.11 | 1.2 | 0.945 | 0.319 | 1.09
O=C(O)CC1CC(c2ccccc2)=NO1 (stereo not drawn) | 0.76 | 1.81 | 1.27 | 1.31 | 0.596 | 0.844
N#C/C(=C\c1ccc(O)c(O)c1)C(=O)NCc1ccccc1 [AG-490 (Tyrphostin B42)] | 1.55 | 1.52 | 1.17 | 1.34 | 0.804 | 0.729
CO/N=C(\C(=O)N[C@@H]1C(=O)N2C(C(=O)O)=C(CSc3nnnn3C)CS[C@H]12)c1csc(N)n1 [Cefmenoxime hydrochloride] | 0.657 | 0.643 | 1.22 | 0.686 | 0.775 | 0.594
CO[C@@H](C(=O)N1Cc2[nH]nc(NC(=O)c3ccc(N4CCN(C)CC4)cc3)c2C1)c1ccccc1 | 1.39 | 1.46 | 1.66 | 1.66 | 1.25 | 1.03
Nc1nc2n[nH]nc2c(=O)[nH]1 [Azaguanine-8] | 1.55 | 0.834 | 0.699 | 1.27 | 1.17 | 0.737
CCCNS(=O)(=O)Nc1ncnc(OCCOc2ncc(Br)cn2)c1-c1ccc(Br)cc1 [Macitentan] | 1.36 | 0.708 | 0.918 | 0.878 | 0.806 | 0.809
CCC[C@H](N[C@@H](C)C(=O)N1[C@H](C(=O)O)C[C@@H]2CCCC[C@@H]21)C(=O)OCC [Perindopril Erbumine] | 1.37 | 0.943 | 1.24 | 0.906 | 1.41 | 0.854
CC(=O)Nc1cccc(-n2c(=O)n(C3CC3)c(=O)c3c(Nc4ccc(I)cc4F)n(C)c(=O)c(C)c32)c1 | 3.52 | 3.28 | 3.33 | 3.79 | 1.56 | 1.94
CO[C@H]1C[C@@H]2CC[C@@H](C)[C@@](O)(O2)C(=O)C(=O)N2CCCC[C@H]2C(=O)O[C@H]([C@H](C)C[C@@H]2CC[C@@H](OP(C)(C)=O)[C@H](OC)C2)CC(=O)[C@H](C)/C=C(\C)[C@@H](O)[C@@H](OC)C(=O)[C@H](C)C[C@H](C)/C=C/C=C/C=C/1C [Deforolimus] | 2.73 | 2.02 | 1.35 | 3.08 | 1.23 | 2.14
COc1ccccc1OCC(O)CN1CCN(CC(=O)Nc2c(C)cccc2C)CC1 (stereo not drawn) [Ranolazine] | 1.2 | 0.699 | 0.507 | 0.669 | 1.08 | 1.09
